Measured values published in PubChem BioAssay (NCATS).
Inconclusive results are not listed. Entries that show only a call come without a potency. Calls of active or inactive are those of the source. The call rests on the fitted dose curve; in most records, active means well fitted inhibition curve with a large enough effect; inconclusive means small, poorly fitted or top-dose-only effect; inactive means flat fitted curve, though single readings scatter.

target: Calcium and integrin-binding protein 1 (Homo sapiens) (UniProt Q99828); assay: Primary qHTS for Identification of Calcium Integrin Binding Protein 1 (CIB1) Competitor (AID 1508620); conditions: CIB1-GST / FITC-alphaIIb peptide fluorescence polarization; series mostly up to 114 µM;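 further: GST tagged CIB1 binding a fluorescein labelled alphaIIb integrin peptide tracer; top concentration of the series differs between compounds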
Sequence (Q99828 whole entry, looked up): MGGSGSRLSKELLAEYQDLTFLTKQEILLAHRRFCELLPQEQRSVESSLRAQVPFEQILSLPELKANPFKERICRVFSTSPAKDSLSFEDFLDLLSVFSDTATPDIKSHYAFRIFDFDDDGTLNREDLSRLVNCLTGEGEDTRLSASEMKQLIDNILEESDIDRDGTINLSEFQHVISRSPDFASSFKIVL
How it was run: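 CIB1-GST (1 uM final) and compound incubated 15 min at room temperature before adding FITC-alphaIIb peptide tracer (100 nM final). Competition for binding read by fluorescence polarization (ex 480, em 540) after another 15 min at room temperature.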

Row | Structure (SMILES) | Potency
1 | Cc1cc(C)nc(NC(=S)N2CCN(c3ncnc4ccccc34)CC2)c1 | inactive
2 | COc1cc(F)c(S(=O)(=O)N2CCCN(S(=O)(=O)c3ccc(N)cc3)CC2)c(F)c1 | inactive
3 | O=C(Nc1ccc(Cl)nc1)Nc1nnc(-c2ccncc2)s1 | inactive
4 | O=C(CN1C(=O)N/C(=C\c2cn(-c3cccc(C(=O)O)c3)cn2)C1=O)Nc1ccccc1Cl | inactive
5 | O=C(Cn1ncccc1=O)NCCc1ccccc1 | inactive
6 | Cn1c2cc(C(=O)O)sc2c2cnn(Cc3ccccc3F)c(=O)c21 | inactive
7 | Cc1c(C(=O)OCC2CC2)[nH]c2c1C(=O)CC(c1ccco1)C2 (stereo not given) | inactive
8 | O=C(Nc1ncc(Cc2ccc(C(F)(F)F)cc2)s1)c1ccc(-c2ccccc2)o1 | inactive
9 | COc1ccc(COc2ccc(-c3nc4ccccc4[nH]3)cc2)cc1OC | inactive
10 | O=C1c2ccccc2C(=O)N1Cc1ccccn1 | inactive
11 | c1cncc(-c2ccc(CNc3nc(N4CCOCC4)nc4ccccc34)cc2)c1 | inactive
12 | CCCCN(C)C(=O)Cn1nc(-c2ccc(C(F)(F)F)cc2)ccc1=O | inactive
13 | Cc1cnc(-c2ccccc2C(C)C)nc1NCc1ccc(-c2cccnc2)cc1 | inactive
14 | COc1cccc(C2=Nn3c(nnc3-c3cc(OC)ccc3OC)SC2)c1 | inactive
15 | COc1ccc(C2Nc3ccccc3C(=O)N2Cc2ccncc2)cc1COc1c(C)cc(NC(C)=O)cc1C (stereo not given) | inactive
16 | FC(F)(F)c1cc(N2CCN(C(=S)Nc3cc(Cl)ccn3)CC2)cc(C(F)(F)F)c1 | inactive
17 | O=S(=O)(c1cccc(Cl)c1)N1CCN(S(=O)(=O)c2ccc3c(c2)OCCO3)CC1 | inactive
18 | Cc1occc1-c1ccc2ncnc(NCCc3cnc[nH]3)c2c1 | inactive
19 | O=C(OCC#CCSc1nnc(-c2ccc3ccccc3c2)o1)c1ccc(F)cc1 | inactive
20 | CCOc1cccc(-c2cc(-c3n[nH]c(=S)n3CC)c3ccccc3n2)c1 | inactive

Row | Structure (SMILES) | Potency
21 | CC(=O)c1c(C)[nH]c(C(=O)Nc2ccc(OCCCN(C)C)c(S(=O)(=O)Nc3ccc(Br)cc3)c2)c1C | inactive
22 | Cc1c(C(=O)N(C)CC2CCCO2)[nH]c2c1C(=O)CC(c1ccco1)C2 (stereo not given) | inactive
23 | COc1ccc(NC(=O)c2cnn3c(C)cc(C)nc23)cc1OC | inactive
24 | CC(C)(C)OC(=O)N1CCN(c2ccc(NCc3ccc(-c4cc(C(F)(F)F)cc(C(F)(F)F)c4)o3)cc2)CC1 | inactive
25 | Oc1ccc(CCc2ccccc2F)c2cccnc12 | inactive
26 | CN(C(=O)Nc1ccc2ccccc2c1)c1nnc(-c2ccncc2)s1 | inactive
27 | Cc1cc2c(s1)c1cnn(Cc3c(F)cccc3Cl)c(=O)c1n2C | inactive
28 | c1coc(CNc2nc(-c3cccs3)nc3ccccc23)c1 | inactive
29 | Cc1ccc(NC(=O)c2cnn3c(C)cc(C)nc23)c(C)c1 | inactive
30 | COc1cccc(C2c3c(ncn(CCCN4CCOCC4)c3=N)Oc3ccc4ccccc4c32)c1 (stereo not given) | inactive
31 | Cc1cc2c(s1)c1cnn(Cc3ccc(SC(F)(F)F)cc3)c(=O)c1n2C | inactive
32 | O=C(CSc1nnc(-c2cccc([S+](=O)([O-])N3CCCC3)c2)n1-c1ccccc1)Nc1ccc(Br)cc1 | inactive
33 | O=C(Nc1nnc(-c2ccncc2)s1)Nc1ccc(Cl)cc1Cl | inactive
34 | Oc1cc(Nc2cccnc2)cc2cccnc12 | inactive
35 | Cc1cccc(S(=O)(=O)NC2CCN(C#N)C2)c1 (stereo not given) | inactive
36 | O=c1c2ccccc2nc(-c2ccccc2O)n1Cc1ccccc1 | inactive
37 | Cc1ccc(-c2ccc(=O)n(CCN)n2)cc1 | inactive
38 | Cc1cc(N2C(=O)c3ccccc3C2=O)n[nH]1 | inactive
39 | Cc1c(C(=O)NCC2CCCO2)[nH]c2c1C(=O)CCC2 (stereo not given) | inactive
40 | NC(=O)C1CCN(c2ncc(-c3cccc(F)c3)s2)CC1 | inactive
